Experimental data from PubChem BioAssay.
The source made the active and inactive calls. Unless noted, no rule for the calls is given here.

Tests used:
[1] = anti-His antibody binders, primary screen, artefact control for SMM control protein annotation, biochemical, small-molecule microarray, 635 nm fluorescence (AID 1128); conditions: anti-His Alexa647 antibody binding, higher = more signal;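 also: score merges feature fluorescence with signal-to-noise for each printed compound spot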
[2] = tested on: Human papillomavirus type 1a E7 protein (residues 1-88); test: HPV1a E7 small-molecule binders, primary screen, biochemical, small-molecule microarray, residues 1-88, 635 nm (AID 1129); conditions: small-molecule microarray binding, fluorescence 635 nm; higher = more signal
[3] = target: Focal adhesion kinase 1 (Homo sapiens) (UniProt Q05397); test: small-molecule microarray binders of FAK, primary screen, biochemical, 635/667 nm fluorescence, BSA, DTT (AID 1130); conditions: PTK2 binding, 635 nm fluorescence, higher = more signal;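 also: composite of spot emission at 667 nm and signal to noise over triplicate slides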
Sequence of Focal adhesion kinase 1 (Homo sapiens) (Q05397 whole entry, looked up): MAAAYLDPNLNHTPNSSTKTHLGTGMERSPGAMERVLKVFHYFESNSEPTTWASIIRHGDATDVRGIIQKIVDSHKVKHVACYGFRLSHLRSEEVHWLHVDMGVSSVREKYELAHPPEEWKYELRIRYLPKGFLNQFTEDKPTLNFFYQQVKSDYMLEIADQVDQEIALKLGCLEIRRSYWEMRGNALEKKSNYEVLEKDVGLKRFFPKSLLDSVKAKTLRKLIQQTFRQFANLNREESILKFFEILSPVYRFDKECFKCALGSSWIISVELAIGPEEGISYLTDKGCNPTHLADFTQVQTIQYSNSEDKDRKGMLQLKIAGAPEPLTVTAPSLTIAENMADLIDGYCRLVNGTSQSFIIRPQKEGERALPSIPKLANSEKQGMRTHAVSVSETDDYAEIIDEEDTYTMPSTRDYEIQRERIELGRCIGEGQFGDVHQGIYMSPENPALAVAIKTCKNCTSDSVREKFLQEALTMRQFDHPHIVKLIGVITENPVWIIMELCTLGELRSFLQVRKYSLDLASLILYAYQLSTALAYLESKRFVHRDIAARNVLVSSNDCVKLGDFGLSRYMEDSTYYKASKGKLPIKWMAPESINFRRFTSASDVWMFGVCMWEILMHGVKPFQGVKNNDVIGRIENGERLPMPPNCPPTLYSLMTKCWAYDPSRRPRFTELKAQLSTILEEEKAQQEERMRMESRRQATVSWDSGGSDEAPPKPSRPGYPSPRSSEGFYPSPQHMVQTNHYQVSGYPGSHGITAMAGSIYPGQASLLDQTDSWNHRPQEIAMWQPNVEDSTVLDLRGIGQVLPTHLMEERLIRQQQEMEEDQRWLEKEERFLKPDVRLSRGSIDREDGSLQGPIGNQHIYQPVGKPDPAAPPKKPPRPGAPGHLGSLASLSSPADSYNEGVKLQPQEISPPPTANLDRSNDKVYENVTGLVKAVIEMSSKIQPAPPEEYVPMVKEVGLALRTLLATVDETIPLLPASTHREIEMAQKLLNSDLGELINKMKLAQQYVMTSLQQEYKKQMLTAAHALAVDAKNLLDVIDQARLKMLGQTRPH

[4] = tested on: Fibrinogen (Alexa647-labelled); test: fibrinogen binders on compound microarrays, profiling panel, artefact control for SMM control-protein annotation, biochemical, small-molecule microarray, 635/667 nm fluorescence (AID 1131); conditions: fibrinogen-A647 binding fluorescence, higher = more signal;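 also: z-score merges 667 nm fluorescence with per-spot signal-to-noise over triplicate slides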
[5] = target: Follistatin (Homo sapiens) (UniProt P19883); test: follistatin binders on small-molecule microarrays, primary screen, biochemical, small-molecule microarray, 635/667 nm fluorescence (AID 1132); conditions: FST binding, 635 nm fluorescence, higher = more signal
Sequence of Follistatin (Homo sapiens) (P19883 whole entry, looked up): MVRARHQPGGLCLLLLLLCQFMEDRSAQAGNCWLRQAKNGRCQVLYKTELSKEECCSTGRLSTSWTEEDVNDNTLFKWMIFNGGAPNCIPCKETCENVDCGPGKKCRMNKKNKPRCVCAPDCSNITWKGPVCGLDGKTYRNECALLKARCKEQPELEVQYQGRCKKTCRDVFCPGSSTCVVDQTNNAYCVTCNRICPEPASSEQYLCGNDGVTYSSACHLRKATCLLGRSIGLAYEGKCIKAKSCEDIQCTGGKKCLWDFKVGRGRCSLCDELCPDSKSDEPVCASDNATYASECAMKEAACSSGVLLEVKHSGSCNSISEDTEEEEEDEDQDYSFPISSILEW

[6] = target: Fibroblast growth factor 2 (Homo sapiens) (UniProt P09038); test: FGF2 binders on small-molecule microarrays, primary screen, biochemical, small-molecule microarray, 635/667 nm fluorescence (AID 1133); conditions: small-molecule microarray binding, FGF2, fluorescence 635/667; higher = more signal
Sequence of Fibroblast growth factor 2 (Homo sapiens) (P09038 whole entry, looked up): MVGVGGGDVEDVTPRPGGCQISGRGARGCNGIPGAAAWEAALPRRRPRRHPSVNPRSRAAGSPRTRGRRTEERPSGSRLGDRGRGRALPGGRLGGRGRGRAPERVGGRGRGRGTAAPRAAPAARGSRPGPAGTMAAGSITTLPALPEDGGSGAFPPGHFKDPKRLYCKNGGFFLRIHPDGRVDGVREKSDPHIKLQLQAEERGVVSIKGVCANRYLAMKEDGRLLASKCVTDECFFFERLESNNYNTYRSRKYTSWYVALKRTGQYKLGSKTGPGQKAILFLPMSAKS

[7] = mitochondrial membrane potential change in A549 cells, profiling panel, cell-based, JC-1 fluorescence, basal, 24 h, 100 nL (AID 1138); conditions: higher = more signal;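 also: A549 lung adenocarcinoma cells under basal conditions with no added stimulus; test concentration not given here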
Lefty1 = Lefty1 binders on small-molecule microarrays, primary screen, biochemical, small-molecule microarray, 635/667 nm fluorescence (AID 1139); conditions: small-molecule microarray binding, fluorescence 635/667; higher = more signal
[8] = tested on: wheat germ agglutinin (Triticum aestivum), Alexa647-labelled; test: wheat germ agglutinin binders on compound microarrays, profiling panel, artefact control for SMM control-protein annotation, biochemical, small-molecule microarray, 635/667 nm fluorescence (AID 1140); conditions: WGA-A647 binding, 635 nm fluorescence, higher = more signal;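 also: score merges 667 nm feature emission with signal to noise over triplicate slides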
[9] = target: Luciferin 4-monooxygenase (Photinus pyralis) (UniProt P08659); test: firefly luciferase enzyme inhibitors, primary screen, biochemical, luminescence, purified enzyme, 2006 set (AID 1141); conditions: SteadyGlo luminescence, 30 min, higher = more signal, called active from +8 up or from −8 down;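 also: cell-free assay with purified firefly luciferase at 100 ng per well in PBS; test concentration not given here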
Sequence of Luciferin 4-monooxygenase (Photinus pyralis) (P08659 whole entry, looked up): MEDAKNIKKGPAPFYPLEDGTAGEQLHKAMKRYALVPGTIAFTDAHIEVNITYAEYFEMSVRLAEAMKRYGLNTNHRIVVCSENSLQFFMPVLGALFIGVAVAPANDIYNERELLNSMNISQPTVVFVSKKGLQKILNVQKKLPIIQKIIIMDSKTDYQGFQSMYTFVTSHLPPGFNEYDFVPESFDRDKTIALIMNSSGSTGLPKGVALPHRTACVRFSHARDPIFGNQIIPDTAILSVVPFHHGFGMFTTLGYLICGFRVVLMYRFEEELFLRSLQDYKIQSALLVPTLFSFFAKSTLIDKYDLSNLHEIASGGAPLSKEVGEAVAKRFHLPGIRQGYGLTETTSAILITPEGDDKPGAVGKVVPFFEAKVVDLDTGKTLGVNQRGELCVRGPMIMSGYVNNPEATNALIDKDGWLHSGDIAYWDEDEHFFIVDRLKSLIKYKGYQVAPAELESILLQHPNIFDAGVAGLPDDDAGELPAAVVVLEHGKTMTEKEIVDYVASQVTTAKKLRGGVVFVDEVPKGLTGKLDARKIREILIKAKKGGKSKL

[10] = tested on: Wnt5a (protein binding on small-molecule microarray); test: Wnt5a binders on small-molecule microarray, primary screen, biophysical, 635/667 nm fluorescence (AID 1142); conditions: 635 nm fluorescence, higher = more signal;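 also: fluorescence read at 667 nm with signal to noise per printed feature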
[11] = cell viability in Huh7 cells, primary screen, cytotoxicity control for HCV replication inhibitor project, CellTiter-Glo luminescence, basal, 48 h (AID 1143); conditions: Huh7 HCV replicon, higher = more signal, called active from +8 up or from −8 down;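 also: Huh7 hepatoma cells carrying a hepatitis C replication reporter with no stimulus; test concentration not given here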
[12] = P. aeruginosa biofilm formation inhibitors, primary screen, PAO1 strain, BacTiter-Glo luminescence, LB-PBS (AID 1144); conditions: 12 h, higher = more signal
[13] = CREB reporter modulators without forskolin, primary screen, cell-based, PC12, CRE-LacZ reporter, unstimulated (AID 1145); conditions: no forskolin, luminescence, 4.5 h, higher = more signal, called active from +8 up or from −8 down
[14] = CREB reporter modulators under forskolin, primary screen, cell-based, PC12, CRE-LacZ reporter, forskolin-stimulated (AID 1146); conditions: luminescence, 4.5 h, higher = more signal, called active from +8 up or from −8 down;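 also: PC12 cells with 6xCRE LacZ reporter stimulated by forskolin 10 µM; beta-galactosidase reporter signal reflecting CREB driven transcription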
[15] = target: Streptavidin (Streptomyces avidinii) (UniProt P22629); test: streptavidin binders on small-molecule microarray, primary screen, artefact control for SMM compound annotation, biophysical, 635/667 nm fluorescence (AID 1147); conditions: streptavidin binding, higher = more signal;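 also: signal reflects streptavidin binding to arrayed compounds as a control protein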
Sequence of Streptavidin (Streptomyces avidinii) (P22629 whole entry, looked up): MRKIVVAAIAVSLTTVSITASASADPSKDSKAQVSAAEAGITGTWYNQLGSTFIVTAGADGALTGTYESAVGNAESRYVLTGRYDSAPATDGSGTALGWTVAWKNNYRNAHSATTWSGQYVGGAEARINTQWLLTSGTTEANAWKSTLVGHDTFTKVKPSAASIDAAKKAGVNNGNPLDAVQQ

[16] = small-molecule binders of probe aInhba, primary screen, biochemical, small-molecule microarray, 635/667 nm fluorescence (AID 1148); conditions: higher = more signal;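 also: score merges 667nm spot fluorescence with signal-to-noise for antibody binding to printed compounds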
Torsin-1A (Homo sapiens) [17] = target: Torsin-1A (Homo sapiens) (UniProt O14656); test: torsin A binders from cell lysate, primary screen, small-molecule microarray, wild-type, 635/667 nm (AID 1149); conditions: COS7 hTOR1A-WT lysate, 635 nm fluorescence, higher = more signal
Sequence of Torsin-1A (Homo sapiens) (O14656 whole entry, looked up): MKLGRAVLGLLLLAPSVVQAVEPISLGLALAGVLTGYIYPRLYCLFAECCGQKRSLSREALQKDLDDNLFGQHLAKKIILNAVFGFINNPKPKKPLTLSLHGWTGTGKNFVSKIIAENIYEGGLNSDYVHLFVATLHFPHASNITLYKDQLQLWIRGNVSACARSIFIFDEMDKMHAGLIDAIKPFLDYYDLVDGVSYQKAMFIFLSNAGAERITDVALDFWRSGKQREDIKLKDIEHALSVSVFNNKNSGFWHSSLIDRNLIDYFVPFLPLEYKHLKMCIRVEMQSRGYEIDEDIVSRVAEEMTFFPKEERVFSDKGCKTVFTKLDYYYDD

Torsin-1A (Homo sapiens) [18] = target: Torsin-1A (Homo sapiens) (UniProt O14656); test: small-molecule binders of mutant TOR1A in lysate, primary screen, cell lysate, small-molecule microarray, COS7 lysate, 635/667 nm fluorescence (AID 1150); conditions: COS7 hTOR1A mutant lysate, 635 nm fluorescence, higher = more signal;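 also: score pools 667 nm emission and signal to noise measuring lysate protein binding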
[19] = tested on: Sonic hedgehog protein (Shh); test: small-molecule binders of Shh protein, primary screen, biochemical, small-molecule microarray, 635/667 nm fluorescence (AID 1151); conditions: small-molecule microarray binding, 635 nm fluorescence; higher = more signal;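 also: Shh protein binding to compounds spotted on small-molecule microarray slides; score combines spot fluorescence intensity with signal-to-noise across triplicate slides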

Structure (SMILES)	composite z-score [1]	composite z-score [2]	composite z-score [3]	composite z-score [4]	composite z-score [5]	composite z-score [6]	z-score [7]	composite z-score (Lefty1)	composite z-score [8]	z-score [9]	composite z-score [10]	z-score [11]	z-score [12]	z-score [13]	z-score [14]	composite z-score [15]	composite z-score [16]	composite z-score (Torsin-1A (Homo sapiens) [17])	composite z-score (Torsin-1A (Homo sapiens) [18])	composite z-score [19]
COC(=O)[C@@H]1N=C(c2ccc(OCCCO)cc2)O[C@@H]1C	0.217	0.0927	0.517	-0.323	1.17	0.936	0.669	0.516	-0.257	-13.8 (active)	0.186	0.0511 (inactive)	-0.123 (inactive)	-0.31 (inactive)	0.421 (inactive)	-0.69	0.0225	0.0429	-0.425	0.369
CCOC(=O)C1=C[C@@H](C(C)(C)C)N(S(=O)(=O)c2ccc(C)cc2)[C@H]1c1cccc2ccccc12	1.15	0.716	0.191	0.896	0.466	-0.195	2.89	0.139	0.437	0.908 (inactive)	-0.219	-4.9 (inactive)	0.873 (inactive)	1.14 (inactive)	0.705 (inactive)	0.823	0.0421	-0.331	0.406	-0.165
C=CCNC(=O)[C@@H]1[C@H]2C(=O)O[C@H](c3ccccc3)[C@H](c3ccccc3)N2[C@H](c2ccccc2OCCO)[C@@]12C(=O)Nc1ccc(C#CCCO)cc12	0.169	0.723	0.415	0.862	1.43	1.62	0.861	1.32	0.5	0.467 (inactive)	0.27	-3.75 (inactive)	-1.2 (inactive)	-1.7 (inactive)	-1.17 (inactive)	-0.158	0.0111	0.188	0.527	2.03
Cc1ccccc1C(O)C1C=CC2C(=O)NC(=O)C2N1Nc1ccccn1 (stereo not given)	0.744	0.108	0.0312	0.693	-0.145	-0.227	0.0755	-0.0955	0.159	-0.792 (inactive)	-0.155	1.14 (inactive)	-0.767 (inactive)	-0.708 (inactive)	-0.474 (inactive)	-0.15	-0.102	0.248	0.0151	-0.224
COc1cc2c(cc1O)C(C1CC1)N(C)CC2 (stereo not given)	-1.19	-2.06	-0.532	-1.18	-1.09	-0.716	1.32	-1.59	-0.413	-0.872 (inactive)	-0.201	-0.426 (inactive)	0.991 (inactive)	0.479 (inactive)	-1.44 (inactive)	-0.991	-0.203	-0.829	-1.04	-0.314
[N-]=[N+]=Nc1ccccc1C[C@@]1(C(=O)N2CCOCC2)N=C(c2ccc(OCCCO)cc2)O[C@@H]1c1ccccc1	1.19	1.19	0.625	0.986	1.32	1.35	1.08	0.3	0.313	-2.43 (inactive)	1.21	-4.54 (inactive)	0.83 (inactive)	1.64 (inactive)	-0.197 (inactive)	0.269	-0.135	0.156	0.53	-0.227
Cn1cccc1C(O)C1C=CC2C(=O)N(c3ccccc3)C(=O)C2N1Nc1ccccc1 (stereo not given)	0.933	1.23	0.848	0.954	1.29	0.984	0.569	0.475	0.557	-0.589 (inactive)	0.402	0.525 (inactive)	-0.758 (inactive)	-0.525 (inactive)	-0.0981 (inactive)	1.77	0.153	0.478	0.726	0.379
NC(=O)[C@@]1(Cc2ccccc2)COC(c2ccc(OCCCO)cc2)=N1	1.19	-0.974	0.0264	-0.979	-0.0248	0.387	-0.244	0.0016	0.523	-4.28 (inactive)	0.0546	0.257 (inactive)	0.126 (inactive)	2.24 (inactive)	-1.34 (inactive)	-0.504	0.105	-0.475	0.709	-0.429
COc1ccc([Si](C)(C)[C@H]2[C@H](CC(=O)N3CCC[C@H]3CO)O[C@@]3(C(=O)N(Cc4ccc(N5CCOC5=O)cc4)c4ccccc43)[C@@H]2C)cc1	2.43	1.18	0.395	0.692	1.34	1.56	2.59	1.16	0.697	0.31 (inactive)	0.434	-2.09 (inactive)	0.11 (inactive)	0.702 (inactive)	-0.101 (inactive)	-0.0564	0.235	0.702	0.64	2.05
CC[C@@H]1O[Si](C(C)C)(C(C)C)c2c1cc(-c1cc(C)c(OC)c(C)c1)nc2-c1ccc(Oc2ccccc2)cc1	-0.23	-0.772	-0.29	-1.22	-0.261	-0.315	-0.413	0.287	0.1	1.09 (inactive)	-0.216	0.0485 (inactive)	-0.523 (inactive)	-0.491 (inactive)	0.316 (inactive)	-0.21	-0.231	-0.851	-0.542	0.305
